39 compounds from PubChem BioAssay AID652015 (National Center for Advancing Translational Sciences (NCATS), 2013) can be followed below.

Inconclusive results are not listed. A number with no mark means an inactive call. Active and inactive are the calls of the source. Calls follow the shape of the dose curve; as a rule, active = well fitted inhibition curve with a large enough effect; inconclusive = small, poorly fitted or top-dose-only effect; inactive = no such curve, though single readings can be large or run the other way.
Potency is read from the fitted curve at half-maximal effect.

Coelenterazine h 2-monooxygenase (Renilla reniformis), sequence (P27652 whole entry, looked up): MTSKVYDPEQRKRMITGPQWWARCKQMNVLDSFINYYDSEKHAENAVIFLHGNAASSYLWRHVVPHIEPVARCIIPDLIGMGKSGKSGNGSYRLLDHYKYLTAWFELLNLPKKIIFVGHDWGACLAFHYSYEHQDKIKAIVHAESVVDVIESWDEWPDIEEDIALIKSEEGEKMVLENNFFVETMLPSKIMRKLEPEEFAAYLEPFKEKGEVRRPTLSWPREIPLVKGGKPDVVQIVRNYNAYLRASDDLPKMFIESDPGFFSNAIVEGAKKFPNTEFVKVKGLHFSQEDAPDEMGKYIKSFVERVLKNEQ

The experiment concerns the target Coelenterazine h 2-monooxygenase (Renilla reniformis) (UniProt P27652). The experiment is described as follows: qHTS Assay for Inhibitors of Sea Pansy Luciferase from the GSK Published Protein Kinase Inhibitor Set. The settings on record: purified Renilla luciferase, luminescence; series mostly up to 57.5 µM; activity change, negative = inhibition: at the top concentration. Summed up: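 Purified R. reniformis luciferase (1 nM final) with 5 uM coelenterazine h in 50 mM Tris acetate pH 7.5, 100 uM NaCl, 0.01% Tween-20, 0.05% BSA. A titration, about 60 uM to 300 pM; luminescence read after about 2 min.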
Turning to `CC(C)(C)c1ccc(Oc2nccc(-c3c(-c4ccc(F)cc4)ncn3C3CCNCC3)n2)cc1`, the “activity change, negative = inhibition” value was 31.2%.

As for `NC(=O)c1ccc(Oc2nccc(-c3c(-c4ccc(F)cc4)ncn3C3CCNCC3)n2)cc1`, the “activity change, negative = inhibition” value was 32.1%. Take `COc1ccc2cc(-c3c(-c4ccncc4)nc(-c4ccc(S(C)(=O)=O)cc4C)n3C)ccc2c1`: the “activity change, negative = inhibition” value was -10.9%.

Regarding `COc1cccc(-c2c[nH]c3c(NN=Cc4ccncc4)ncnc23)c1`, the “activity change, negative = inhibition” value was 39.2%. In the case of `CC1=C(C(=O)Nc2ccc3[nH]ncc3c2)C(c2ccc(F)cc2)NC(=O)N1` (centres undefined), the “activity change, negative = inhibition” value was -1.71%.

As to `CCn1c(-c2nonc2N)nc2cncc(C(=O)N3CCC(N)C3)c21` (centres undefined), the “activity change, negative = inhibition” value is 2.39%. For `CCN1CCC(CC(=O)Nc2n[nH]c3nnc(-c4cccc(F)c4F)cc23)CC1`, the “activity change, negative = inhibition” value was 4.99%. Regarding `CCN1CCC(C(=O)Nc2n[nH]c3nnc(-c4cccc(F)c4F)cc23)CC1`, the “activity change, negative = inhibition” value is 10.2%.

`COc1cc2ncn(-c3cc(OCc4ccccc4S(C)(=O)=O)c(C#N)s3)c2cc1OC`: the “activity change, negative = inhibition” value was 1.76%. Turning to `CN(C)c1ccc2[nH]c(O)c(C=Nc3ccc(S(N)(=O)=O)cc3)c2c1`, the Potency is 5.8 µM (active). With `COc1cc(N2CCN(C(C)C)CC2)ccc1Nc1nc(Nc2cccc(F)c2C(=O)O)c2cc[nH]c2n1`, the “activity change, negative = inhibition” value is 8.99%.

As for `CS(=O)(=O)CCNCc1ccc(-c2ccc3ncnc(Nc4ccc(OCc5ccccc5)c(Br)c4)c3c2)o1`, the “activity change, negative = inhibition” value is 19.8%.

On to `CCCN(CCS(C)(=O)=O)Cc1ccc(-c2ccc3ncnc(Nc4ccc(OCc5cccc(F)c5)c(Cl)c4)c3c2)o1`, for which the “activity change, negative = inhibition” value was 42%.

Regarding `CC(=O)NCc1cccc(C#Cc2cncnc2Nc2ccc(OCc3cccc(F)c3)c(Cl)c2)c1`, the “activity change, negative = inhibition” value was 35.6%.

Turning to `O=C1Nc2ccc(C(=O)c3ccco3)cc2/C1=C/c1cc(Cl)c(O)c(Cl)c1`, the Potency was 16.3 µM (active). For the compound `COc1cccc(-n2ncc3c(NN=Cc4ccc(C(=O)NCCN(C)C)cc4)ncnc32)c1`, the “activity change, negative = inhibition” value was 19.8%. Same read-out and setting: as for `Cc1nnc(-c2ccc(C)c(-c3ccc(C(=O)Nc4cccc(C#N)c4)cc3)c2)o1`, the figure is 10.9%; as for `COc1ccc(-c2ccc3c(NC(=O)C4CC4)n[nH]c3n2)cc1`, 46.2%; as for `Fc1cccc(COc2ccc(Nc3ncnc4sc(-c5cccs5)cc34)cc2Cl)c1`, 15.6%. As to `COc1cc(C)c(NC(=O)CN(C)C)cc1Nc1nc(Nc2cccc(F)c2C(N)=O)c2cc[nH]c2n1`, the “activity change, negative = inhibition” value was 9.98%. For `Nc1nccc(-c2c(-c3ccc(F)cc3)ncn2C2CCNCC2)n1`, the Potency result was “inactive”. Take `COc1ccc(-c2nn3ncccc3c2-c2ccnc(Nc3ccc4c(c3)OCCO4)n2)cc1`: the “activity change, negative = inhibition” value is 9.89%. `O=S1CCN(Cc2ccc(-c3ccc4ncnc(Nc5ccc(OCc6cccc(F)c6)c(Cl)c5)c4c3)o2)CC1`: the “activity change, negative = inhibition” value is 47.3%. Turning to `O=C(OC1CNC(C#Cc2cc3ncnc(Nc4ccc5c(ccn5Cc5cc(F)ccc5F)c4)c3s2)C1)N1CCOCC1` (centres undefined), the “activity change, negative = inhibition” value is 33.4%. For `Fc1ccc(-c2ncn(CCCN3CCOCC3)c2-c2ccncc2)cc1`, the “activity change, negative = inhibition” value was 51.9%. For the compound `Fc1ccc(-c2c(-c3ccncc3)nc3n2CCS3)cc1`, the “activity change, negative = inhibition” value was -2.73%. On to `COc1cccc(-n2ncc3c(NN=Cc4ccc(C)cc4)ncnc32)c1`, for which the “activity change, negative = inhibition” value is 56.8%. As for `NC(=O)c1sc(-n2cnc3cc(C(F)(F)F)ccc32)cc1OCc1ccccc1Br`, the “activity change, negative = inhibition” value is 51.9%. With `COc1cccc(-n2ncc3c(NN=Cc4ccc(F)cc4)ncnc32)c1`, the “activity change, negative = inhibition” value was 30.7%. With `COc1cccc(-n2ncc3c(NN=Cc4ccc(S(C)(=O)=O)cc4)ncnc32)c1`, the “activity change, negative = inhibition” value is 53.9%. As for `Nc1nccc(C#Cc2cncnc2Nc2ccc(OCc3cccc(F)c3)c(Cl)c2)n1`, the “activity change, negative = inhibition” value was 1.01%. In the case of `O=C(OC1CNC(C#Cc2cc3ncnc(Nc4ccc(OCc5cccc(F)c5)c(Cl)c4)c3s2)C1)N1CCOCC1` (centres undefined), the “activity change, negative = inhibition” value is 25.9%. Consider `Nc1ccc(C#Cc2cncnc2Nc2ccc(OCc3cccc(F)c3)c(Cl)c2)cc1`, for which the “activity change, negative = inhibition” value is 12.3%. On the same count and under the same terms, as for `NC(=O)c1cccc(Nc2nccc(Nc3cccc4[nH]ncc34)n2)c1`, the figure is 18.3%; as for `Fc1ccc(-c2ncn(C3CCNCC3)c2-c2ccnc(Oc3cccc(C(F)(F)F)c3)n2)cc1`, 0.701%; as for `COc1cc2ncn(-c3cc(OCc4ccccc4C(F)(F)F)c(C(N)=O)s3)c2cc1OC`, 18.7%.

Turning to `Nc1ncnc2occ(-c3ccc(NC(=O)Nc4cccc(C(F)(F)F)c4)cc3)c12`, the “activity change, negative = inhibition” value was 33.6%.

For the compound `COC(=O)Nc1nc2ccc(S(=O)(=O)c3ccc(NC(=O)Nc4cc(C(F)(F)F)ccc4F)cc3)cc2[nH]1`, the “activity change, negative = inhibition” value was 16.9%.

Consider `COc1ccc(Nc2ncc(-c3ccccc3)o2)cc1OC`, for which the “activity change, negative = inhibition” value is 2.7%.
